MARV entry inh: inhibitors of Marburg virus binding or cell entry | Marburg virus pseudotyped entry inhibition, cell reporter | Potency, µM (highest dose often 37.8 µM), without a hit: at the highest dose activity change, negative = inhibition, usual class: inhibitors | actives 1.8% (n = 300,000) | AID 540276; calls by dose curve; tested in HEK293 cells; note: potency is the fitted concentration of half-maximal effect; % is set by controls: 0 for no effect and ±100 for the full control effect
Shiga inhibitor: Shiga toxin inhibition. inhibition, % at 38.7 µM. AID 2315. actives 9.2% (n = 290,000). Vero cells, Shiga toxin protein synthesis inhibition reporter; in the data active = inhibition mostly above about 28%, no sharp cut-off; inactive = mostly below about 43%; note: 0% is about no effect
CHX counter: counter-screen hit for Shiga toxin inhibitors, cycloheximide | cell reporter, cycloheximide protein synthesis inhibition counterscreen | max response, % | actives 12% (n = 300,000); in the data active = max response mostly above about 13%, no sharp cut-off; inactive = mostly below about 14%; note: read at 38.3 µM for the half of the compounds with a filed dose; 0% is about no effect
LASV entry inh: blocks Lassa virus binding to or entry into cells; Lassa virus pseudotype entry inhibition, cell reporter; actives 1.2% (n = 300,000); AID 540256; Potency, µM (doses to about 37.9 µM), for the others: at the top dose activity change, negative = inhibition, usual class: inhibitors; calls by dose curve; tested in HEK293 cells; note: potency is the fitted concentration of half-maximal effect; % is set by controls: 0 for no effect and ±100 for the full control effect; nearly all actives have a fitted effect of over 50% in size
Numbers without * were called inactive; ? = inconclusive; · = no result given; + = active, no number; [ ] = another dose, or the depositor's remark. In the library only some 12% were active in any assay of this set; here they are far more common.

SMILES	MARV entry inh	Shiga inhibitor	CHX counter	LASV entry inh
C=CCN(c1ccccc1)S(=O)(=O)c1cccc(C(=O)Nc2cc(C)ccn2)c1	8.9µM*	·	·	18µM*
COc1ccc(C(=O)N2CCCC(c3nc(-c4ccc(C)o4)no3)C2)cc1OC (centres undefined)	1%[46.1 µM]	26	7	·
Cc1ccc(NC(=O)c2ccc3c(c2)OCCO3)cc1S(=O)(=O)Nc1cccc(Cl)c1	?	88*	45*	?
C/C(Cn1nnc([N+](=O)[O-])n1)=N\NC(=O)c1ccc(O)cc1O	?	72*	69*	-2%
O=c1c(-c2cc(-c3ccccc3)nc3c2COc2ccccc2-3)coc2ccc(Cl)cc12	23%[46.1 µM]	·	·	7%[46.1 µM]
CCCN1CCN(S(=O)(=O)c2ccc3c(c2)NC(=O)C(C)C(=O)N3)CC1 (centres undefined)	·	12	-1	·
O=C(Nc1ccc(N2CCN(C(=O)c3ccco3)CC2)cc1)c1ccccc1F	-13%	24	22*	-19%
O=C(Cc1ccccc1)NNC(=O)c1ccc(NC(=O)c2ccccc2)cc1	6%[46.1 µM]	-8	9	-12%[46.1 µM]
Cn1c(CNc2ccccc2)nc2ccccc21	27%	67*	37*	16%
Oc1ccc(/C=C/c2ccnc3ccccc23)cc1	?	109*	111*	?
CC(=O)c1ccc(S(=O)(=O)N2CCCC2)cc1	?	82*	43*	1%
CCOc1ccc(NC(=O)c2ccc(NC(=S)NC3CCCCC3)cc2)cc1	?	36	24*	-22%[46.1 µM]
Nc1nc2c(nc(Br)n2C2OC3COP(=O)(O)O[C@@H]3C2O)c(=O)[nH]1 (some centres undefined)	?	·	·	-7%
CC(=O)c1ccc(NC(=O)c2sc3nc(C)c(C)c(C)c3c2N)cc1	?	115*	54*	?
COc1ccc(-c2nnc(N(C)C(=O)C3CCCO3)s2)cc1 (centres undefined)	10%	+	26*	-3%
CCC(C)C(NC(=O)CCC(=O)OCC(=O)[C@@]1(O)CCC2[C@@H]3CCC4=CC(=O)C=C[C@]4(C)C3[C@@H](O)C[C@@]21C)C(=O)O (some centres undefined)	·	1	2	·
COc1ccc(/C=N/N2CCN(c3ccc(Cl)cc3)CC2)cc1	-27%	·	-2	18%
COc1cccc(/C=C2\SC(=S)N(N3CCOCC3)C2=O)c1OC	-2%	15	23*	-8%
Cc1nc2ccccc2nc1N/N=C/c1ccc(O)cc1	·	53*	40*	·
COc1ccc(-c2nnnn2C)cc1S(=O)(=O)Nc1ccc(C)cc1C	-4%[46.1 µM]	-17	1	-28%
O=C(c1cccc(C(F)(F)F)c1)C1CCCN(C(=O)Cn2cncn2)C1 (centres undefined)	·	4	13*	·
C#CCN(C(=O)c1cc(COc2ccc(C)c(C)c2)on1)C1CCCCC1	?	66	1	?
C/C(=N\NC(=O)c1c(Cl)c(C)nn1C)c1cccc(NC(=O)c2cccc(F)c2)c1	?	13	2	?
O=C(/C=C\Nc1ccc(Cl)cn1)c1ccc(Br)cc1	?	36	14	?
CCCNS(=O)(=O)c1ccc2nc(NC(=O)c3ccc(F)cc3)sc2c1	·	·	·	4%[46.1 µM]
SMILES	MARV entry inh	Shiga inhibitor	CHX counter	LASV entry inh
CC(=O)Nc1cccc(C(=O)/C=C/c2ccc(F)cc2)c1	?	41	29*	?
O=C(COc1ccc2c3c(c(=O)oc2c1)CCC3)N1CCCCC1	?	86*	25*	-22%
O=C(NCCC1=CCCCC1)c1cnsn1	-17%[46.1 µM]	46*	35*	0%
COc1cccc(-c2csc(NC3OC(=O)c4c3ccc(OC)c4OC)n2)c1 (centres undefined)	5%[46.1 µM]	42	46*	?
CCCc1ccc(-c2ccc(C(=O)Oc3ccc(OCC)cc3)cc2)nc1	·	·	·	-16%[46.1 µM]
COc1ccc(CC(N)C(=O)N[C@H]2[C@@H](O)[C@H](n3cnc4c(N(C)C)ncnc43)O[C@@H]2CO)cc1 (some centres undefined)	·	-7	-7	·
CC(C)=CC(=O)NCCc1ccccc1	?	93*	45*	58%[14.3 µM]
CCOC(=O)c1ccc(N2C(=O)c3[nH]nc(-c4ccc(C)cc4)c3C2c2ccc(O)cc2)cc1 (centres undefined)	10µM*	·	·	?
Cc1nc(C)c(-c2ccc(SCC(=O)Nc3cccc(C)c3C)nn2)s1	·	·	·	-23%[46.1 µM]
Cc1cccc(C(=O)NCC(=O)N2CCN(S(=O)(=O)c3ccccc3)CC2)c1	0%[46.1 µM]	·	·	16%
Cc1cc(C(=O)N/N=C/C=C/c2ccccc2)n[nH]1	0%[46.1 µM]	36	7	1%
COc1ccccc1N1CCN(CC(=O)Nc2ccc3c(c2)OCCO3)CC1	·	18	16	·
O=C(Nc1ccccc1)c1c(O)c2c(n(Cc3ccco3)c1=O)CCCC2	1%[46.1 µM]	29	12	?
CC(C(Sc1ccccc1N)c1ccccc1)[N+](=O)[O-] (centres undefined)	·	61*	32*	·
C/C(=N\NC(=S)NCc1ccccc1)c1ccccc1	?	+	28*	?
CC(=O)N1CC(C)Sc2ccc(S(=O)(=O)NCc3ccc(Cl)cc3)cc21 (centres undefined)	·	-18	1	·
Cc1cccc(-c2nc(CN3CCCC(C(=O)N4CCN(c5cc(Cl)ccc5C)CC4)C3)c(C)o2)c1 (centres undefined)	?	·	·	26%[46.1 µM]
CCOc1ccc(NC(=O)Nc2ccc(NC(C)=O)cc2)cc1	-27%[46.1 µM]	22	3	12%
O=C(O)c1ccc(CNS(=O)(=O)c2ccc3ccccc3c2)cc1	-3%[46.1 µM]	55*	30	13%
O=C(Nc1ccccc1)c1ccc(-c2ccc([N+](=O)[O-])cc2)o1	15%[46.1 µM]	69*	31*	-9%
CN1CCN(C(=S)NC(=O)/C=C/c2cccs2)CC1	15%[46.1 µM]	5	22*	18%
COc1ccccc1CCNC(=O)CCSc1nc(-c2ccco2)cc(C(F)(F)F)n1	?	-5	1	-12%
C/C(=N\NC(=O)Cc1ccc(Cl)cc1)c1cccc(NC(=O)c2cccnc2)c1	·	-6	3	·
C=CCSc1cc(C)nc2c(-c3ccccc3)c(C)nn12	?	13	25*	2%
Clc1nc(-c2ccccc2)cc(-c2ccc(Br)cc2)n1	-7%	·	·	11%
SMILES	MARV entry inh	Shiga inhibitor	CHX counter	LASV entry inh
O=C(NCc1cccnc1)c1cccc(S(=O)(=O)Nc2cccc(Cl)c2)c1	?	·	·	-18%
COc1ccc(/C=N/NC(=O)C(O)(c2ccccc2)c2ccccc2)cc1OC	2%	14	-2	?
CSc1nc(-c2ccccc2)cn1-c1ccc(NC(C)=O)cc1	?	79*	35*	?
Cc1occc1C(=O)NNC(=O)Nc1ccc(Cl)c(Cl)c1	-3%	22	13*	-4%
CCCCN(C)S(=O)(=O)c1ccc(C(=O)Nc2ccc(-c3nc4ccc(C)cc4s3)cc2)cc1	·	·	·	7%[46.1 µM]
C[C@H]1CC2C3CCC4=CC(=O)C=C[C@]4(C)[C@@]3(Cl)[C@@H](O)C[C@]2(C)[C@@]1(O)C(=O)CO (some centres undefined)	6%	·	·	-10%
O=C(Cn1cc2c(n1)CCCCC2)Nc1ccccc1Cl	1%	21	12*	0%
O=c1[nH]c2cc(Cl)ccc2c(O)c1-c1ccc(Oc2ccccc2)cc1	?	·	·	3%
Cc1ccc(-c2nc3ccccc3[nH]2)cc1NC(=O)c1ccc2c(c1)OCO2	5%	91	14*	?
COc1ccc(C(C)=O)cc1CSc1nc2cc(Cl)ccc2o1	8%	-17	-3	-13%
CC(Oc1coc(CN2CCN(C(=O)c3ccco3)CC2)cc1=O)c1ccccc1 (centres undefined)	11%	·	·	3%
CN(C)S(=O)(=O)c1ccc(-c2cn3ccccc3n2)cc1	?	65*	35*	-22%
CN(C)c1ccc(C(=O)c2ccc(N(C)C)c(N)c2)cc1N	-3%	75	28*	?
NNc1nc2c(-c3cccc(C(F)(F)F)c3)nnn2c2ccccc12	?	53*	15*	?

Screening data (PubChem BioAssay)
